# FMDV inh – High Throughput Screening for Foot and Mouth Disease Virus Antivirals; FMDV antiviral cell-based qHTS; Potency, µM (titrated, usually from 57.9 µM), inactives show at the highest dose activity change, negative = inhibition, most hits filed as inhibitors; actives 1.2% (n = 410,000); calls by dose curve; tested in HEK293T cells; also: read-out not given here; potency is read from the fitted curve at half-maximal effect; % is scaled to controls: 0 for no effect and ±100 for the full control effect; nearly all actives have a fitted effect of over 45% in size
# HCV inhibitor – qHTS Assay for Inhibitors of Hepatitis C Virus (HCV); Potency, µM (doses to about 41.8 µM), without a hit: top-dose activity change, negative = inhibition, hits mostly inhibitors; Huh7.5.1 HCVcc-Cre infection, luciferase reporter, 44 h; actives 3.4% (n = 340,000); active = well fitted inhibition curve with a large enough effect; inconclusive = small, poorly fitted or top-dose-only effect, or another doubt; inactive = no such curve, though single readings can be large or run the other way; also: potency is read from the fitted curve at half-maximal effect; % is scaled to controls: 0 for no effect and ±100 for the full control effect
#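 Luciferase read-out (15 sec integration) after a 15 min room-temperature substrate step quantifies HCVcc-Cre infection. Cells, 1,000 per well, had compound added 4 h post-plating, then virus at ~0.5 moi, and were cultured 44 h.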
# Marburg entry inh – qHTS for inhibitors of binding or entry into cells for Marburg Virus | Marburg virus pseudotyped entry inhibition, cell reporter | AID 540276, 2011 | actives 1.8% (n = 300,000) | Potency, µM (highest dose often 37.8 µM), inactives show at the highest dose activity change, negative = inhibition, actives largely listed as inhibitors; calls by dose curve; tested in HEK293 cells; also: potency is read from the fitted curve at half-maximal effect; % is scaled to controls: 0 for no effect and ±100 for the full control effect
# CHX counter – Cycloheximide Counterscreen for Small Molecule Inhibitors of Shiga Toxin. cell reporter, cycloheximide protein synthesis inhibition counterscreen. max response, %. actives 12% (n = 300,000); in the data active = max response mostly above about 13%, no sharp cut-off; inactive = mostly below about 14%; also: read at 38.3 µM for the half of the compounds with a filed dose; 0% is about no effect
# Shiga toxin inh – A qHTS for Small Molecule Inhibitors of Shiga Toxin | actives 9.2% (n = 290,000) | Vero cells, Shiga toxin protein synthesis inhibition reporter | inhibition, % at 38.7 µM; in the data active = inhibition mostly above about 28%, no sharp cut-off; inactive = mostly below about 43%; also: 0% is about no effect
# Lassa entry inh – qHTS for Inhibitors of binding or entry into cells for Lassa Virus. actives 1.2% (n = 300,000). Lassa virus pseudotype entry inhibition, cell reporter. Potency, µM (series often up to 37.9 µM), without a hit: at the highest dose activity change, negative = inhibition, actives largely listed as inhibitors; calls by dose curve; tested in HEK293 cells; also: potency is read from the fitted curve at half-maximal effect; % is scaled to controls: 0 for no effect and ±100 for the full control effect; nearly all actives have a fitted effect of over 50% in size
# Starred values were filed as active, the others as inactive; u = inconclusive; x = not tested or not shown; + = active, no number; [ ] = another dose, or the depositor's remark. In the library only some 13% were active in any assay of this set; here they are far more common.
SMILES,FMDV inh,HCV inhibitor,Marburg entry inh,CHX counter,Shiga toxin inh,Lassa entry inh
CC(C)CCOCC(O)CCC(=O)NNC(=S)Nc1ccccc1 (stereo not given),12%,-1%,x,6,-3,x
Cc1cccc(NC(=O)C2CCCN(S(=O)(=O)c3cccc4nonc34)C2)c1C (stereo not given),4%,x,-10%[46.1 µM],x,x,9%[46.1 µM]
CC(c1nccs1)N(C)C(=O)c1cn(Cc2cccc3ccccc23)nn1 (stereo not given),36%,-1%,x,40*,123*,x
c1ccc(-n2ncc3c(NCc4ccco4)ncnc32)cc1,40%,u,u,53*,85*,u
Cc1cccc(N=N/C(=C\O)C(=O)c2cccs2)c1,u,u,u,35*,93*,u
c1ccn2cc(-c3ccc4c(c3)OCO4)cc2c1,45%,-10%,-2%[46.1 µM],8,48,3%
CC(C)=C(NC(=O)c1ccccc1)C(=O)N/N=C/c1ccc(O)cc1,78%,1%,u,31*,-2,4%
O=C(CNCc1ccco1)Nc1ccc(N2CCCCCC2)cc1,24%,-4%,-2%[46.1 µM],30*,35,0%[46.1 µM]
Cc1ccc(-c2[nH]c3ccccc3c2SCCNC(=O)c2ccc(S(=O)(=O)N3CCOCC3)cc2)cc1,-13%,u,u,2,-11,u
COc1ccc(C2NC(=O)NC(C)=C2C(=O)Nc2cc(C)cc(C)c2)c(OC)c1 (stereo not given),-15%,x,u,x,x,-3%[46.1 µM]
CCCc1nnc(NC(=O)C2CCCO2)s1 (stereo not given),52%,-5%,u,25*,52,11%
COc1ccccc1-c1ccnc(-n2ncc(C(=O)NCc3cccnc3)c2C)n1,9%,x,x,x,x,x
COc1ccc(/C(N)=N/OC(=O)c2ccc3c(c2)OCO3)cc1,17%,u,7%,52*,46*,u
COCCNC(=S)N1CCN(C(c2ccccc2)c2ccccc2)CC1,56%,4%,-23%[46.1 µM],-2,-3,-25%[46.1 µM]
COC(=O)[C@H](Cc1ccccc1)NC(=O)[C@@H](N)CC(=O)OCc1ccccc1,-9%,15%,x,x,x,x
O=C(CCSCCc1ccccn1)Nc1ccccc1C(F)(F)F,-4%,x,x,x,x,6%[46.1 µM]
O=C(Cn1ccc2cc(S(=O)(=O)N3CCCC3)ccc21)NCc1ccccc1Cl,11%,x,x,x,x,10%[46.1 µM]
COc1ccc(Nc2nc(N)nc(CSc3nnc(N)s3)n2)cc1,41%,-23%,2%,26*,34,12%
CCOC(=O)c1ccc(-c2ccc(CO)o2)cc1,19%,-17%,u,34*,84*,-8%
COc1ccnc(CSC(N)=Nc2ccccc2OC)c1,-28%,1%,12%,75*,91*,3%
O=C(CSc1nnc(-c2ccncc2)n1Cc1ccco1)OC1CCCCC1,u,0%,-1%,15,-9,-1%
CC(C)(C)c1ccc(S(=O)(=O)NC(=O)C2(C)CCN2C(=O)C2(c3ccc(Cl)cc3)CC2)cc1 (stereo not given),45%,x,x,x,x,x
O=C(Nc1ccccc1)c1ccc(S(=O)(=O)Nc2cccc(O)c2)cc1,-21%,u,x,-1,-24,x
CCOc1ccc(-n2c(C)nc3cc(C(=O)NCC4CCCO4)ccc32)cc1 (stereo not given),2%,4%,u,2,-10,5µM*
CCC1CCCCN1c1ccc([N+](=O)[O-])cc1/C=N/NC(=O)Cn1c2ccccc2c(=O)c2ccccc21 (stereo not given),-18%,u,0.89µM*,-2,21,-4%
SMILES,FMDV inh,HCV inhibitor,Marburg entry inh,CHX counter,Shiga toxin inh,Lassa entry inh
O=C1CC(c2ccccc2)CC(O)=C1C=NCc1ccccc1Cl (stereo not given),x,-24%,u,0,-8,-22%
Cc1cccc(-n2cnc3c(sc4nc(N5CCOCC5)c5c(c43)CCCC5)c2=O)c1,u,18µM*,u,-2,-7,u
CCOC(=O)N1CCN(C(=O)Nc2ccc3nc(C)sc3c2)CC1,-19%,u,-1%[46.1 µM],17*,31,-14%
C/C(=N\Nc1nc(N)cc(Cl)n1)c1cccc(N)c1,10%,-4%,u,52*,39*,5%
CC(C)(Cc1c[nH]c2ccccc12)NCC(O)COc1ccccc1C#N (stereo not given),-20%,x,x,-6,-7,x
CCCn1c(=O)sc2cc(NC(=O)c3ccc(OC)c(Br)c3)ccc21,-25%,x,u,x,x,u
O=C(NCC1CCCO1)c1cccc(Oc2ccccc2)c1 (stereo not given),4%,-2%,u,33*,53*,26%[46.1 µM]
COc1ccc2c(c1OC)C(=O)OC2Nc1nc(-c2ccc([N+](=O)[O-])cc2)cs1 (stereo not given),13%,-9%,17%[46.1 µM],16*,56*,16%[46.1 µM]
Cc1ccc(/C=N/NC(=O)CSc2nc3ccccc3n2C)s1,-6%,-3%,-14%,13,23,-28%
COc1ccc([N+](=O)[O-])cc1NCc1cccc([N+](=O)[O-])c1,-11%,4µM*,1%[46.1 µM],12,-3,u
CCc1cc2c(=O)[nH]c(COC)nc2s1,16%,0%,24%,0,4,11%
CCN(C(=O)c1cnc(N2CCOCC2)c2ccccc12)c1cc(C)ccc1C,-23%,x,x,x,x,5µM*
CCCCOc1ccc(CSCCNC(=S)Nc2ccccc2)cc1,0%,u,-18%,-3,18,u
NC[C@@H]1O[C@@H](O[C@H]2[C@H](O)[C@@H](O[C@@H]3O[C@@H](CO)[C@H](O)[C@@H](N)[C@@H]3O)[C@H](N)C[C@@H]2N)[C@@H](O)[C@H](O)[C@H]1O,x,x,x,-4,-3,x
Cc1ccc(-c2c(C)sc(=NC(=O)c3ccco3)n2C)cc1,x,-21%,-2%,67*,97*,11%
Cc1ccc(NC(=O)C(=O)NN)cc1,-10%,16%,x,-1,-3,x
CCn1ncc(/C=C/C(=O)c2ccccc2)c1C,0%,12%,18%,45*,+,4%
Clc1ccc2nc(-c3cccc(Br)c3)c(Cc3ccsc3)n2c1,42%,x,x,x,x,x
Cc1cc(=O)[nH]c(N/N=C/c2c(C)nn(-c3ccc(F)cc3)c2Cl)n1,u,-29%,0%[46.1 µM],-1,-12,8%
C/C(=N/NC(=O)c1ccoc1C)C12CC3CC(CC(C3)C1)C2,32%,7%,18%,39*,5,12%
O=C(Nc1ccc(F)c(F)c1)C1CCN(S(=O)(=O)c2cccc3nonc23)CC1,20µM*,u,-2%[46.1 µM],4,-3,-9%
O=C(O)c1cccc(-c2ccc(/C=c3/sc4nc5ccccc5n4c3=O)o2)c1,23%,14%,x,44*,70*,x
Cc1cc(C(=O)COC(=O)c2ccc(Cl)c(S(N)(=O)=O)c2)c(C)n1C1CC1,-1%,u,-1%,x,x,12%
COc1cccc(-c2nc(Oc3cc(C)cc(C)c3)c3ccccc3n2)c1O,x,6%,x,13,23,x
Cn1c2cc(C(=O)O)sc2c2cnn(Cc3ccccc3F)c(=O)c21,x,x,x,0,-1,x
CCn1cc(/C=N/NC(=O)c2cc3c(ccc4ccccc43)o2)c2ccccc21,0%,u,-22%,10,-25,-26%

# Source: PubChem (National Center for Advancing Translational Sciences (NCATS))
